Some test systems named below: T-47D breast; BT-549 breast; MDA-MB-435 melanoma; SW-620 colon; MCF7 breast; HCT-116 colon; HCC-2998 colon; KM12 colon.
Common to all, as to test: NCI-60 one-dose screen, 48 h (100 = growth as untreated, 0 = no growth, -100 = all killed)
Settings in all cases: 10 µM unless noted

Compounds without any hit were thinned out: in the full panel of roughly 83,000, 20% have a hit.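 Step 1: grow cells in 96-well plates. Step 2: add test compound at a single concentration. Step 3: incubate 48 h. Step 4: record percent growth.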 A number with no mark means an inactive call. Active and inactive are the calls of the source. How the source made its calls: active means growth percent below 10; inactive means the rest.

For the compound `O=CN1N=C(c2ccc(Nc3ccnc4cc(Cl)ccc34)cc2)CC1c1ccc(Cl)cc1` (configuration not stated), the growth was 23.1% with T-47D breast; 55.3% in the assay on BT-549 breast; -19.6% (active) in the assay on MDA-MB-435 melanoma; 32.9% with SW-620 colon; 18.4% in the assay on MCF7 breast; 11.7% in the assay on HCT-116 colon. The results for the growth in the assay on HCC-2998 colon and in the assay on KM12 colon were -20.4% (active) and 9.13% (active), respectively.

Take `C/C(=C\CCc1ccsc1)CC/C=C(\C)CCCN1CCSCC1`: the growth with T-47D breast was 70.1%; with BT-549 breast, 97.1%; in the assay with MDA-MB-435 melanoma it was 85.9%; in the assay on SW-620 colon, 92%; in the assay on MCF7 breast, 90.9%; in the assay with HCT-116 colon, 77.7%. Moreover, the growth in the assay on HCC-2998 colon is 96.4%; with KM12 colon, 84.3%.

Regarding `CCN1CC2=C(Nc3nc(SC)[nH]c(=O)c3C2c2cc(OC)c(OC)c(OC)c2)/C(=C/c2cc(OC)c(OC)c(OC)c2)C1` (configuration not stated), the growth in the assay with T-47D breast was 97.5%; in the assay on BT-549 breast it was 102%; with MDA-MB-435 melanoma, 93.5%; in the assay with SW-620 colon, 102%; in the assay on MCF7 breast it was 86.2%; in the assay on HCT-116 colon, 92.6%. In addition, the growth in the assay with HCC-2998 colon is 102%; with KM12 colon it was 97.5%.

As for `O=C(Nc1nc2c(C(F)(F)F)cccc2s1)c1cc(Cl)ccc1O`, the growth in the assay with T-47D breast was -1.67% (active); with BT-549 breast, -13.4% (active); in the assay on MDA-MB-435 melanoma it was 5.71% (active); with SW-620 colon, 12.2%; in the assay on MCF7 breast, 7.63% (active); with HCT-116 colon, -1.3% (active). The growth in the assay on HCC-2998 colon is 19.3%; in the assay with KM12 colon, 10.5%.

For `O=C(COc1cccc(/C=C2\Oc3ccc4ccccc4c3C2=O)c1)c1ccc(Cl)cc1`, the growth was 62.6% in the assay on T-47D breast; 3.5% (active) in the assay with BT-549 breast; 96.1% in the assay on MDA-MB-435 melanoma; 36% in the assay with SW-620 colon; 63.9% in the assay on MCF7 breast; 41.7% in the assay with HCT-116 colon. For the same compound, the growth is 87.5% in the assay on HCC-2998 colon and 96.5% with KM12 colon.

Consider `C[C@@H]1CN(c2nc3c(cc2F)c(=O)c(C(=O)O)cn3C(C)(C)C)C[C@H](C)N1`, for which the growth with T-47D breast is 95.5%; with BT-549 breast it was 107%; in the assay with MDA-MB-435 melanoma, 107%; in the assay on SW-620 colon, 100%; in the assay with MCF7 breast, 113%; with HCT-116 colon it was 92.2%. The growth in the assay on HCC-2998 colon was 98.1%; in the assay on KM12 colon, 98.5%.

`Cc1ccc2nc3c(n2c1)C(=O)C(=O)c1ccccc1-3`: the growth is -44.1% (active) in the assay with T-47D breast; -96.4% (active) with BT-549 breast; -69.6% (active) with MDA-MB-435 melanoma; -80.5% (active) in the assay on SW-620 colon; -64.1% (active) with MCF7 breast; -50.4% (active) with HCT-116 colon. Moreover, the results for the growth in the assay with HCC-2998 colon and with KM12 colon were -54% (active) and -26.6% (active), respectively.

Consider `O=C(Nc1cccc(Cl)c1)Nc1cccc(Cl)c1`, for which the growth with T-47D breast is 19.4%; in the assay on BT-549 breast it was 96.7%; in the assay with MDA-MB-435 melanoma, 88.8%; in the assay on SW-620 colon, 81%; in the assay on MCF7 breast, 64.3%; in the assay with HCT-116 colon, 42.5%. The growth is 72.6% in the assay on HCC-2998 colon and 43.6% in the assay with KM12 colon.

Consider `CCc1nn2c(-c3ccc(Cl)cc3C)c(-c3cc(OC)c(OC)c(OC)c3)nc2s1`, for which the growth is 58.8% in the assay on T-47D breast; 101% in the assay with BT-549 breast; 81.3% in the assay on MDA-MB-435 melanoma; 82.5% with SW-620 colon; 50.7% with MCF7 breast; 60.5% in the assay on HCT-116 colon. The growth is 86.3% with HCC-2998 colon and 89% in the assay with KM12 colon.

With `CSc1nc2nc3c(nc2c(=O)n1C)C(=O)c1ccccc1C3=O`, the growth is -45.3% (active) with T-47D breast; -94.8% (active) with BT-549 breast; -83.6% (active) with MDA-MB-435 melanoma; -55.7% (active) in the assay with SW-620 colon; -62.2% (active) in the assay on MCF7 breast; -37.6% (active) with HCT-116 colon. Besides, the results for the growth in the assay with HCC-2998 colon and in the assay on KM12 colon were -70.1% (active) and -64.2% (active), respectively.

As to `CC1CN(CC(O)c2ccc(Br)cc2)CCO1` (configuration not stated), the growth in the assay with T-47D breast was 107%; in the assay with BT-549 breast it was 106%; with MDA-MB-435 melanoma, 121%; in the assay on SW-620 colon, 109%; in the assay on MCF7 breast, 105%; in the assay on HCT-116 colon, 108%. Also, the growth in the assay with HCC-2998 colon is 103%; in the assay on KM12 colon, 107%.

As to `NC(=O)NC1(C(=O)O)CCCC1`, the growth was 93.6% in the assay with T-47D breast; 111% in the assay with BT-549 breast; 107% with MDA-MB-435 melanoma; 109% with SW-620 colon; 98.9% in the assay with MCF7 breast; 115% with HCT-116 colon. Moreover, the growth is 108% in the assay on HCC-2998 colon and 107% in the assay on KM12 colon.

On to `C=C1CCC2C(C)(COC(=O)CC)C(OC(=O)CC)CCC2(C)C1C/C=C1/C(=O)OCC1OC(=O)CC` (configuration not stated), for which the growth with T-47D breast is -51.9% (active); in the assay on BT-549 breast, 83.6%; in the assay with MDA-MB-435 melanoma, 2.16% (active); in the assay on SW-620 colon, -62.2% (active); in the assay with MCF7 breast it was -35.1% (active); in the assay with HCT-116 colon, -100% (active). The growth with HCC-2998 colon is -65.8% (active); in the assay on KM12 colon, 3.97% (active).

Turning to `COP(=O)(OC)C(c1ccccc1)(c1ccccc1)c1ccccc1`, the growth was 88.8% in the assay with T-47D breast; 117% with BT-549 breast; 91.2% in the assay on MDA-MB-435 melanoma; 98.1% in the assay with SW-620 colon; 103% in the assay on MCF7 breast; 73.1% in the assay with HCT-116 colon. Further, the growth is 114% in the assay with HCC-2998 colon and 93.7% in the assay with KM12 colon.
